This is one part of a sample in which hits are shown more often than they occur.
IDE exosite FP = exo-site inhibitors of human insulin-degrading enzyme | AID 1259349 | purified IDE, FL-6b probe fluorescence polarization; hits give low values | 6.3% of 17,000 active | z-score at 20 µM;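 active means z-score of -3 or lower, meaning strong loss of probe binding signal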;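 further: His-tagged human IDE residues 42-1019 made in E. coli with 30 nM FL-6b probe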
An asterisk follows results filed as active; ! = not confirmed by another sample.

SMILES	IDE exosite FP
O=C(Nc1cccc(F)c1)N1CCCCN2[C@H](C1)[C@H](c1ccc(C#CC3CC3)cc1)[C@@H]2CO	3.9
C[C@H]1CCCCO[C@@H](CN(C)CC2CCCCC2)[C@@H](C)CN([C@@H](C)CO)C(=O)c2cc(NS(C)(=O)=O)ccc2O1	0.17
CCCC(=O)N1CCC2(CC1)CN(Cc1ccc(Cl)cc1)[C@H](CO)c1[nH]c3cc(OC)ccc3c12	-3.6*
OC[C@H]1[C@@H](c2ccc(-c3ccccc3F)cc2)[C@@H]2CN(Cc3cncnc3)CCCCN12	-2.7
O=C(NCCc1ccncc1)[C@H]1[C@H](CO)[C@H]2Cn3c(ccc(-c4ccccc4)c3=O)[C@H]2N1C(=O)C1CC1	0.37
O=C(C1CC1)N1CC(=O)N2[C@H](CO)[C@H](c3ccc(C4=CCCCC4)cc3)[C@@H]2C1	1.6
C[C@H]1CC(=O)NCC/C=C\C[C@H](c2ccc3c(c2)OCO3)NC1=O	-0.59
COc1ccc(-c2ccc([C@@H]3[C@H](CO)N4C(=O)CNC[C@@H]34)cc2)cc1	-0.34
CN(C)C(=O)c1ccc(-c2ccc(C3[C@H]4CNC[C@@H]3N4S(=O)(=O)c3ccc(Cl)cc3)cc2)cc1 (stereo not given in full)	1.5
O=C(C1CCCCC1)N1CC(=O)N2[C@H](CO)[C@@H](c3ccc(-c4cccnc4)cc3)[C@@H]2C1	-5.1*
C[C@@H]1CC=CC[C@H](c2ccc3c(c2)OCO3)NC(=O)[C@H](C)N(C)C(=O)c2ccccc2O1 (mixture of isomers)	-0.33
O=C(Nc1cc(F)ccc1F)N1CC(=O)N2[C@@H](CO)[C@@H](c3ccc(-c4cccnc4)cc3)[C@@H]2C1	1.9
CS(=O)(=O)N1[C@H](C#N)[C@@H](c2ccccc2)[C@@H]1CO	5.4
O=C(c1ccncc1)N1C[C@@H]2N[C@H](C1)C2c1ccc(/C=C/c2ccccc2)cc1 (stereo not given in full)	-14*!
O=C(C[C@H]1CC[C@@H](NS(=O)(=O)c2ccccc2F)[C@@H](CO)O1)NCCCN1CCOCC1	0.82
Cc1ccccc1-c1ccc([C@H]2[C@@H](CO)N3CCCCN(Cc4cccnc4)C[C@H]23)cc1	-11*
CO[C@@H]1CN(C)C(=O)c2cc(NC(=O)NC(C)C)ccc2OC[C@@H](C)N(C(=O)CN(C)C)C[C@H]1C	0.95
CCCC#Cc1ccc([C@@H]2[C@@H](CO)N3CCCCN(CC4CC4)C[C@H]23)cc1	-0.37
COc1ccc([C@@H]2C/C=C\C[C@@H](c3cccc(Cl)c3)NC(=O)[C@@H](c3ccccc3)CC(=O)N2)c(OC)c1	-0.44
CCCC(=O)N1CC2(C1)CN(Cc1ccccc1F)[C@@H](CO)c1c2c2ccc(OC)cc2n1C	-0.33
CN1C(=O)c2cc(NC(=O)c3cccc(F)c3)ccc2OC[C@H]2O[C@H](CC(=O)NCC3CCCCC3)CC[C@H]21	-3.2*!
CCS(=O)(=O)N1CC(=O)N2[C@H](CO)[C@@H](c3ccc(C4=CCCCC4)cc3)[C@@H]2C1	-0.2
COc1cccc(-c2ccc([C@H]3[C@H]4CN(Cc5cncnc5)CCCCN4[C@H]3CO)cc2)c1	-2
CCC(=O)N1CC(=O)N2[C@@H](CO)[C@@H](c3ccc(C#CCc4ccccc4)cc3)[C@@H]2C1	-7.4*
CCC(=O)N1CC(=O)N2[C@H](CO)[C@@H](c3ccc(-c4ccccc4F)cc3)[C@H]2C1	0.87
SMILES	IDE exosite FP
CN(C)C(=O)c1cccc(-c2ccc([C@@H]3[C@@H](CO)N4CCCCN(CCC(F)(F)F)C[C@H]34)cc2)c1	1.4
O=C(c1cnccn1)N1CC(=O)N2[C@H](C1)[C@@H](c1ccc(C#CCc3ccccc3)cc1)[C@@H]2CO	-2.9
N#C[C@H]1[C@@H](c2ccccc2-c2ccccc2F)[C@H](CO)N1C(=O)C1CCC1	1.4
CCC(=O)N1CC(=O)N2[C@H](CO)[C@@H](c3ccc(C#Cc4cccc(F)c4)cc3)[C@H]2C1	2.6
Cc1ccccc1-c1ccc([C@H]2[C@H](CO)N3C(=O)CN(C(=O)Cc4ccccn4)C[C@@H]23)cc1	-14*
CCCNC(=O)N1CC(=O)N2[C@@H](CO)[C@@H](c3ccc(C#Cc4cccc(F)c4)cc3)[C@@H]2C1	2.6
N#C[C@H]1[C@H](c2ccccc2)[C@H](CO)N1S(=O)(=O)Cc1ccccc1	1.3
CO[C@H]1CN(C)C(=O)c2cc(NS(=O)(=O)c3cccc(Cl)c3)ccc2OC[C@@H](C)NC[C@@H]1C	-0.2
OC[C@@H]1[C@@H](c2ccc(C#Cc3ccccc3F)cc2)[C@@H]2CN(Cc3cncnc3)CCCCN12	-6.3*
CCCN1[C@H](CO)[C@H](c2ccc(C3=CCCC3)cc2)[C@H]1CN(C(C)=O)C1CCCC1	0.72
CCN1[C@@H]2c3ccc(-c4ccccc4OC)c(=O)n3C[C@H]1[C@H](CO)[C@H]2C(=O)NCc1ccccn1	1.3
CO[C@@H]1CN(C)C(=O)c2cc(NC(=O)C3CCCCC3)ccc2OC[C@@H](C)N(Cc2cccnc2)C[C@@H]1C	1.7
O=C(C1CCC1)N1CC(=O)N2[C@@H](CO)[C@@H](c3ccc(-c4ccccc4F)cc3)[C@@H]2C1	-5.6*
COC(=O)C[C@H]1C[C@@H]2c3cc(NC(=O)C4CCOCC4)ccc3O[C@@H]2[C@@H](CO)O1	-0.84
Cc1noc(C)c1NC(=O)Nc1ccc2c(c1)C(=O)N([C@@H](C)CO)C[C@@H](C)[C@@H](CN(C)Cc1ccc3c(c1)OCO3)OCCCC[C@@H](C)O2	0.85
COCC(=O)N1[C@@H](C#N)[C@@H](c2ccc(-c3cccc(F)c3)cc2)[C@@H]1CO	3.3
CN1CCCCN2[C@H](CO)[C@H](c3ccc(-c4ccccc4)cc3)[C@H]2C1	4.3
O=C(c1cc2c(c(-c3cccc(Br)c3)n1)[C@@H](CCO)NC2)N1CCCCC1	1
Cc1ccccc1-c1ccc([C@H]2[C@@H](CO)N3CCCCN(C(=O)CN4CCOCC4)C[C@H]23)cc1	-9.9*
CCCC(=O)N1CC2(C1)CN(C(=O)Nc1cccc(F)c1)[C@H](CO)c1c2c2ccc(OC)cc2n1C	0.064
CCCC(=O)Nc1ccc2c(c1)C(=O)N(C)[C@@H]1CC[C@H](CC(=O)NCc3cccc(F)c3)O[C@@H]1CO2	-0.27
Cc1noc(C)c1S(=O)(=O)Nc1ccc2c(c1)CC(=O)N([C@H](C)CO)C[C@@H](C)[C@H](CN(C)Cc1ccc(Oc3ccccc3)cc1)O2	-1.1
CN(C)CC(=O)N1[C@@H](C#N)[C@H](c2ccccc2-c2cccc(C(=O)N(C)C)c2)[C@@H]1CO	4
CC(C)CC#Cc1ccc([C@@H]2[C@H]3CN(C(=O)Nc4cc(F)ccc4F)CC(=O)N3[C@H]2CO)cc1	0.91
CCCNC(=O)N(C)C[C@H]1Oc2cc(C#C[C@H](C)O)ccc2S(=O)(=O)N([C@H](C)CO)C[C@@H]1C	-0.29
SMILES	IDE exosite FP
COc1cccc(C#Cc2ccc([C@@H]3[C@H](C#N)N(C(=O)C4CC4)[C@H]3CO)cc2)c1	-0.13
CN(C)C(=O)C[C@H]1CC[C@H]2[C@@H](COc3ccc(NC(=O)C4CCCCC4)cc3C(=O)N2C)O1	-1.1
O=C(NC[C@H]1[C@@H](c2ccccc2)[C@H](CO)N1Cc1cccnc1)c1ccccn1	-1.6
CCC(=O)N1CCCCN2[C@H](CO)[C@H](c3ccc(C#Cc4ccccc4F)cc3)[C@H]2C1	-1.1
COc1ccccc1-c1ccc([C@H]2[C@@H](C#N)N(C(=O)C3CCC3)[C@@H]2CO)cc1	-4.8*
CCCNC(=O)c1cc2c(c(-c3cccc(-c4ccc(F)cc4)c3)n1)[C@H](CCO)N([S@@](=O)C(C)(C)C)C2	1.5
O=C(C1CCC1)N1CC(=O)N2[C@H](C1)[C@H](c1ccc(C#CCc3ccccc3)cc1)[C@@H]2CO	-3*

Screens as filed in PubChem BioAssay.
